# Source: PubChem BioAssay (National Center for Advancing Translational Sciences (NCATS))
# This is a sample that favours compounds with a hit; in the whole collection about 11% have one here.
# PNC assembly inh: perinucleolar compartment assembly inhibition | AID 2417 | activity change (PNC), negative = inhibition, % at 10 µM | PC3M PTB-GFP, PNC prevalence imaging, 16 h; stronger effect = lower value | 140,000 tested, 3.1% active;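 active = readout at or below -70, meaning at least 70% loss of cells showing the perinucleolar compartment, a nuclear body marking cancer cells; inconclusive = readout between -30 and a set limit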;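 note: plate controls were DMSO wells for no effect and camptothecin positive control wells for full effect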
#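 Read-out is percentage of cells bearing a perinucleolar compartment, from automated 20x imaging of fixed, Hoechst-stained PC3M PTB-GFP cells. Cells were seeded 4 h, then exposed 16 h to compound (23 nl of library stock) in duplicate plates.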
# IMPase Li inh: IMPase inhibition in cells with lithium potentiation; CHO-M1 cells, IP1 TR-FRET (IP-One), carbachol + lithium; 210,000 tested, 0.35% active; Potency, µM (top dose mostly 59.4 µM), inactives show top-dose activity, negative = IMPase inhibition, most hits filed as inhibitors; active = well fitted curve in the direction sought with a large enough effect; inconclusive = small, poorly fitted or top-dose-only effect, or another doubt; inactive = no such curve, though single readings can be large; an effect the other way counts as inactive or inconclusive;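 note: IP1 builds up when IMPase is blocked and the TR-FRET signal falls; potency is the fitted concentration of half-maximal effect; plate controls were basal vehicle for no effect and high inhibitor control for full effect; nearly all actives have a fitted effect of over 50% in size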
#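 Concentration–response in CHO-M1 cells, lithium-potentiated; 30 min at 37C. IP1 detected by competitive TR-FRET after 10 min lysis at RT. Hill-fitted AC50.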
# ALDH1A1 inh: ALDH1A1 (human) enzyme inhibition. Potency, µM (titrated, usually from 75.3 µM), for the others: at the highest dose activity, negative = inhibition, hits mostly inhibitors. 220,000 tested, 7.3% active. Purified ALDH1A1, NADH fluorescence, propionaldehyde substrate. P00352. AID 1030;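 note: potency is the fitted concentration of half-maximal effect; plate controls were no enzyme wells and a reference inhibitor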
# IMPase inh: IMPase inhibition in cells. P97697. CHO-M1 cells, IP1 accumulation, HTRF TR-FRET ratio. inhibition (IP1 accumulation), % at 46.1 µM. 120,000 tested, under 10 active. AID 901; active = well fitted curve in the direction sought with a large enough effect in the signal ratio, not every such curve was filed as active; inconclusive = small, poorly fitted or top-dose-only effect, or a change in a side signal; inactive = no such curve, though single readings can be large or run the other way; the % refers to the signal ratio;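 note: cells stimulated with carbachol in lithium chloride buffer; plate controls were DMSO basal wells for no effect and reference inhibitor wells for full effect; higher means more IMPase inhibition seen as more IP1 and lower FRET ratio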
# Target sequence (P97697 whole entry, looked up): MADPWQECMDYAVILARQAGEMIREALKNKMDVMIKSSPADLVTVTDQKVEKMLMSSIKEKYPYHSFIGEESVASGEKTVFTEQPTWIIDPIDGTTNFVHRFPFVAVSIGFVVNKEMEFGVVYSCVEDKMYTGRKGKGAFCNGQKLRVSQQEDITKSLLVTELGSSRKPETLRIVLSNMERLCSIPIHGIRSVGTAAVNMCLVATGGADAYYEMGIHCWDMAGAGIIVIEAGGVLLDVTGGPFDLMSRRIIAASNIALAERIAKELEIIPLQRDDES
#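 Cellular IMPase inhibition is scored as a rise in cytosolic IP1, detected by competitive TR-FRET between d2-labelled IP1 and a europium anti-IP1 antibody. M1-expressing CHO cells were stimulated with carbachol for 30 min at 37C, with lithium (50 mM LiCl) present in the buffer.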
# HPGD block: blocks human HPGD enzyme activity; Potency, µM, for inactives: top-dose activity change, negative = inhibition, usual class: inhibitors; P15428; purified HPGD, NADH fluorescence kinetic, PGE2 substrate; 150,000 tested, 4.3% active; AID 894; note: potency is the fitted concentration of half-maximal effect
# Target sequence (P15428 whole entry, looked up): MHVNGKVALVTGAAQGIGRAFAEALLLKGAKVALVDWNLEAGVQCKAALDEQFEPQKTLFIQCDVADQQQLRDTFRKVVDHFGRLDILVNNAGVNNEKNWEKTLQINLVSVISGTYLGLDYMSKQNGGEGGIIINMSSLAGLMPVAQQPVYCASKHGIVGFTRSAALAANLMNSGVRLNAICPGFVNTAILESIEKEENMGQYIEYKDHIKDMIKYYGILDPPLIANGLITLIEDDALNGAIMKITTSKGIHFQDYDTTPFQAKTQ
#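 20 nM HPGD preincubated 15 min at room temperature with compound in 50 mM Tris-HCl pH 8, 0.01% Tween 20. Started with 1 mM NAD+ and 30 uM prostaglandin E2; NADH fluorescence (360/450 nm) read 5 times over 30-s intervals, last minus first.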
# ALOX12 inhib: inhibitors of human 12-lipoxygenase (ALOX12); P18054; purified 12-hLO, xylenol orange hydroperoxide absorbance; Potency, µM (series often up to 57.1 µM), without a hit: at the top dose activity change, negative = inhibition, usual class: inhibitors; 150,000 tested, 0.12% active; AID 1452; active = well fitted curve in the direction sought with a large enough effect; inconclusive = small, poorly fitted or top-dose-only effect, or another doubt; inactive = no such curve, though single readings can be large; an effect the other way counts as inactive or inconclusive; note: potency is the fitted concentration of half-maximal effect; nearly all actives have a fitted effect of over 55% in size
#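 Xylenol orange chromogenic assay: hydroperoxide from 12hLO oxidises Fe(II), giving red-shifted Fe(III)-XO absorbance. Conditions: 150 nM enzyme, 40 uM arachidonic acid, 25 mM Hepes pH 7.0, 0.01% Triton X-100, 30 min, room temperature.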
# * = called active by the depositor; ? = inconclusive; . = no result given; [ ] = dose if it differs, or a comment. Unless noted, calls come from the whole dose curve; as a rule, active = well fitted inhibition curve with a large enough effect (not every such curve was filed as active); inconclusive = small, poorly fitted or top-dose-only effect, or another doubt; inactive = no such curve, though single readings can be large or run the other way. Unless noted, % is set by controls: 0 for no effect and ±100 for the full control effect.
SMILES,PNC assembly inh,IMPase Li inh,ALDH1A1 inh,IMPase inh,HPGD block,ALOX12 inhib
CCn1cc(C(=O)NCc2ccccc2Cl)cn1,?,-6%,7%,.,32µM*,3%
Cc1nn2c(N)c(C#N)cnc2c1-c1ccc(Cl)cc1,1,11µM*,?,-22,?,5%
CN(C)S(=O)(=O)c1ccc(Cl)c(NC(=O)CSc2nnnn2-c2ccc(O)cc2)c1,.,-4%,-4%,.,.,.
COC(=O)c1cc(C)sc1NC(=O)C1CC=CCC1C(=O)O (centres undefined),51,11µM*,-9%,?,-16%,2%
O=C(CSc1nnc(-c2ccccc2)n1-c1ccc(Cl)cc1)NNC(=S)Nc1ccccc1,18,12%,16µM*,2,-18%,-19%
O=c1[nH]c2ccccc2n1CCCSc1cnc2ccccc2n1,-9,22%[38.3 µM],-2%,5,-12%,-1%
CC(=O)NCCNc1ncnc2ccc(-c3ccc(C(=O)N(C)C)cc3)cc12,.,4%,?,.,?,8%
Cc1csc(NC(=O)c2cncc(Br)c2)n1,.,-7%,6%,.,.,.
O=C(CNS(=O)(=O)c1cccc2nsnc12)NC1CCCCC1,-111*,10%[38.3 µM],3%,8,-13%,-2%
C[C@@H]1[C@H]2CC[C@@H]3[C@@H]4CC=C5C[C@@H](N(C)C)CC[C@]5(C)[C@@H]4CC[C@@]32CN1C,.,13%,-10%[20.9 µM],10[20.6 µM],-9%,0%[25.6 µM]
O=C(C1CCN(S(=O)(=O)c2ccc(-n3cnnn3)cc2)CC1)N1CCN(c2ccccc2)CC1,?,14%[38.3 µM],28µM*,13,-9%,-4%
CCc1ccc(C(C(=O)NCc2ccc(OC)cc2)N(CCOC)C(=O)Cc2cccs2)cc1 (centres undefined),6,9%[38.3 µM],1.3µM*,1,-7%,0%
COc1cc(CNc2ccc(N3CCCC3)cc2)ccc1OCc1ccccc1,-9,18%,7.9µM*,1,-15%,?
COC(=O)N1CCC[C@@]2(CCN(Cc3nccs3)C2)C1,.,-9%,8%,.,1%,0%
COc1ccc(C[C@@H]2c3cc(OC)c(OC)cc3CC[N@+]2(C)CCC(=O)OCCCCCOC(=O)CC[N@@+]2(C)CCc3cc(OC)c(OC)cc3[C@H]2Cc2ccc(OC)c(OC)c2)cc1OC,.,3%,-6%[20.9 µM],6[20.6 µM],-3%,-1%[25.6 µM]
Cc1ccc(NC(=O)CSc2nnc(Cc3cccn3C)n2-c2ccc(F)cc2)cc1,1,1%,?,-4,-9%,-1%
O=C(N/N=C/c1ccc(N2CCOCC2)s1)c1ccccc1Cl,.,16%,16µM*,.,.,.
O=C(Nc1cccc(S(=O)(=O)N2CCOCC2)c1)c1cc2c(s1)CCC2,?,22%[38.3 µM],3.2µM*,1,-9%,2%
Cc1ccc(S(=O)(=O)NCc2ccc(C(=O)N3CCN(c4ccccn4)CC3)cc2)cc1,?,-7%[38.3 µM],7%,4,-6%,-9%
FC(F)(F)c1ccccc1NC(=S)N/N=C1\CC2CC=CC12 (centres undefined),.,1%,7.9µM*,.,.,.
CN(C)C(CNC(C(=O)Nc1ccc([N+](=O)[O-])cc1Br)c1ccccc1)c1ccccc1 (centres undefined),.,0%,?,.,.,.
COCCNC(=O)[C@H](C)/C=C/C(NC(=O)OCc1ccccc1)c1ccc(C(=O)OC)cc1 (some centres undefined),.,0%,?,.,-13%,-1%
NC(=O)NCCC1=CCCCC1,34,18%[38.3 µM],-3%,-4,0%,2%
CN(C)c1ccc(C(=O)n2nnc3ccccc32)cc1,35,28%[38.3 µM],?,5,-28%,6%
CCOC(=O)c1ccc(N2C(=O)CC(N3CCC(Nc4ccc(F)cc4)CC3)C2=O)cc1 (centres undefined),24,21%[38.3 µM],3.2µM*,-10,-15%,-1%
SMILES,PNC assembly inh,IMPase Li inh,ALDH1A1 inh,IMPase inh,HPGD block,ALOX12 inhib
O=C(NCc1ccccn1)c1cccc(NS(=O)(=O)c2cccc(F)c2)c1,?,0%,14µM*,.,-16%,2%
O=C(/C=C/c1ccc(O)cc1)c1ccc(NC2=C(N3CCCCC3)C(=O)c3ccccc3C2=O)cc1,18,43%[38.3 µM],8.9µM*,5,-15%,-22%
COc1ccc(N(CC(=O)NCCC2=CCCCC2)S(C)(=O)=O)cc1,29,8%[38.3 µM],?,2,3%,-1%
CCN(C(=O)CSc1ncnc2sc(C)c(C)c12)C1CCS(=O)(=O)C1 (centres undefined),.,16%,?,.,.,.
COc1ccc(COc2ccsc2C(=O)Nc2ccc(Cl)cc2)cc1,-86*,25%[38.3 µM],-5%,-8[1.84 µM],-10%,0%
Nc1nnc(Cc2ccc(Cl)cc2)s1,?,6%,?,-5,-8%,2%
COc1ccc(C2CC(c3cc(Br)ccc3F)n3nnnc3N2)cc1 (centres undefined),-4,22%[38.3 µM],?,6,-3%,-10%
CCCC(=O)N(c1ccc2oc3c(c2c1)CCCC3)S(=O)(=O)c1cc(C)ccc1C,.,.,.,2,.,.
Fc1ccc(Nc2ncnc3ccc(-c4ccoc4)cc23)cc1,.,3%,?,.,.,.
COc1ccc(-n2c(C)nc3sc4c(c3c2=O)CCC4)cc1,.,1%,8%,.,.,.
CC#CCC1(C(=O)OC)C(=O)NC[C@H]1c1ccccc1 (some centres undefined),.,-6%,-4%,.,-4%,4%
Cc1ccc(Nc2ccc(NCc3ccccc3)nn2)cc1C,22,11%,-4%,.,-24%,-2%
CC(=O)c1c(C)n(-c2ccccc2)c2ccc(O)cc12,6,31%[38.3 µM],-3%,16,5µM*,-4%
CCN1C=C(C(=O)OC)C(c2cccc(C)c2)C(C(=O)OC)=C1,-80*,-12%[38.3 µM],?,2,?,-4%
O=C(NNC(=S)Nc1ccc(F)cc1)c1cccc([N+](=O)[O-])c1,.,.,-6%,.,.,.
Cc1nnc(SCC2=C(C(=O)O)N3C(=O)C(NC(=O)Cn4cnnn4)[C@@H]3SC2)s1 (some centres undefined),.,-6%,-6%,.,-7%,-4%
O=c1c(-c2ccccc2)nc2cnc(N3CCNCC3)nc2n1-c1ccccc1,.,0%,?,.,.,.
FC(F)(F)c1ccccc1-c1cc(NCc2cccnc2)ncn1,.,2%,12%,.,.,.
CCOc1cc([N+](=O)[O-])cc(/C=C2/NC(=O)N(Cc3ccccc3F)C2=O)c1O,.,6%,2.2µM*,.,.,.
C=CCN1C(=O)/C(=C/c2ccc(O)cc2)S/C1=N/c1nccs1,3,15%,3.2µM*,.,-8%,-13%
CCC(NC(=O)Nn1cnnc1)(C(F)(F)F)C(F)(F)F,-100*,4%,2%,17,-17%,1%
COC(=O)c1c(-c2ccc(F)cc2)noc1N,-89*,13%[38.3 µM],1%,4,-2%,0%
